This excerpt belongs to a sample that is enriched for hits.
DAT uptake mod: modulates human dopamine transporter uptake under cocaine. LLC-PK1 hDAT cells, [14C]-dopamine uptake with cocaine IC80; actives deviate in either direction. B-score at 10 µM. actives 1.3% (n = 110,000);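 active = Z score or B-score, a plate-position-corrected score, falls beyond the plate's 99.7% confidence bounds, in either direction; inactive = both scores lie inside the 99.7% bounds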
D1 mod: allosteric modulators of human D1 dopamine receptor; P21728; HEK293 D1, CRE-luciferase, dopamine EC30 potentiation; actives deviate in either direction; B-score at 10 µM; actives 5.9% (n = 58,000); AID 641;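 active = luminescence count or its row- and column-corrected plate score outside the 99.7% band of the plate's sample wells, on either side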
Target sequence (P21728 whole entry, looked up): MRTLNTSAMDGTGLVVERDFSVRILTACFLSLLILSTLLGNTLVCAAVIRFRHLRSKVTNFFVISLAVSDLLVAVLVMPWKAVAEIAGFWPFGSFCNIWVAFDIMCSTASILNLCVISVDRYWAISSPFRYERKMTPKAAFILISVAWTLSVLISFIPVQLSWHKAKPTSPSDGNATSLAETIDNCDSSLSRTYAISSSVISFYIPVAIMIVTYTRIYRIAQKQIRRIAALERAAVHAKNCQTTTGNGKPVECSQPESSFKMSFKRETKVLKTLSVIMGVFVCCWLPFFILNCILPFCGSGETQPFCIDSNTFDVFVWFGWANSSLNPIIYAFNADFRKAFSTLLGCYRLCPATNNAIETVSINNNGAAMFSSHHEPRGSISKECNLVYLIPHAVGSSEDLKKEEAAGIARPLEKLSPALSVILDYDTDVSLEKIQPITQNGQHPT
EphB4 ephrin blk: blocks human EphB4 binding to ephrin-B2. P54760. EphB4 LBD / TNYL-RAW-Alexa532 peptide, fluorescence polarization. inhibition, % at 7 µM. actives 0.15% (n = 97,000). AID 720;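 active = inhibition above the screen-wide mean inhibition plus 3 SD, cut at about 15% in these data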
D1 PAM confirm: D1 receptor (human) allosteric modulation, confirmed; shares compounds with D1 mod; HEK293 D1 CRE-luciferase, dopamine EC30 potentiation; active compounds read high; luminescence at 10 µM; actives 88% (n = 2,200);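 active = luminescence in either of two replicates above the same-plate mean plus 3 SD of the low-dose dopamine control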
D1 ag no DA: secondary test of D1 modulators: activity without dopamine. shares compounds with D1 mod. HEK293 D1 CRE-luciferase, luminescence, no dopamine; active compounds read high. luminescence at 10 µM. actives 0.8% (n = 1,900). AID 646; in the data active = luminescence above about 3900
Isoprot counter: alters isoproterenol CRE-luciferase response in HEK293 cells | calls only at 10 µM | actives 63% (n = 2,200) | HEK293 D1 CRE-luciferase, isoproterenol EC30 counter-screen | AID 647 | shares compounds with D1 mod;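 active = luminescence in either replicate above plate mean of wells with a partly effective reference agonist dose plus 3 SD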;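 also: isoproterenol raises cAMP through native beta-adrenoceptor Gs so signal bypasses D1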
Each line names hits and unclear results; the compound was inactive in the other large screens (follow-up assays come after a bar, where shown).

Cn1nnnc1SCC(=O)Nc1cc(C(=O)O)cc(C(=O)O)c1	none (no result: D1 mod)
CC(C)CC(=O)OCc1cn(-c2ccccc2)nn1	none (no result: D1 mod)
N#CC1=C(N)Oc2n[nH]c(-c3cccs3)c2C1c1ccco1 (stereo unspecified)	none
COc1cc(CCCN2C(=S)NC[C@@H]2CC2CCCCC2)cc(OC)c1OC	none (no result: D1 mod, EphB4 ephrin blk)
CCO[C@H]1OC(C(N)=O)=C[C@@H](C2CC2)[C@@H]1CCCO	none (no result: D1 mod, EphB4 ephrin blk)
Cc1cccc(OCC(=O)NNC(=O)Nc2cccc(Cl)c2)c1C	none (no result: D1 mod)
CCOC(=O)C1=C(C)NC(SCC(N)=O)=C(C#N)C1c1cccs1 (stereo unspecified)	none (no result: D1 mod)
CC1(C)Cc2c(C#N)c(NCC3CCCO3)nc(-c3ccco3)c2CO1 (stereo unspecified)	none (no result: D1 mod)
CCSc1nc2cc(C(=O)OC)ccc2c(=O)n1CC	D1 mod 10 | D1 PAM confirm 13500 | D1 ag no DA inactive | Isoprot counter active
COC(=O)c1ccc(C23CC4(C2)[C@H](CN(CC2CCCCC2)[C@@H]4c2ccccc2)C3c2ccccc2)cc1 (stereo partly specified)	none (no result: D1 mod, EphB4 ephrin blk)
COc1ccc(C(=O)COC(=O)CCN=C2NS(=O)(=O)c3ccccc32)cc1OC	D1 mod 4.6 | D1 PAM confirm 13264 | D1 ag no DA inactive | Isoprot counter active
CC(=O)Nc1nc2n(n1)C(c1ccccc1)C=C(c1ccccc1)N2 (stereo unspecified)	D1 mod 3.4 | D1 PAM confirm 6792 | D1 ag no DA inactive | Isoprot counter inactive
COC(=O)CCC(=O)NNC(=O)CCCOc1ccc(Cl)cc1Cl	none (no result: D1 mod)
COc1ccc2c(c1)C(=O)N(c1ccccc1OC)C(=O)C2(C)C	D1 mod 6.9 | D1 PAM confirm 11528 | D1 ag no DA inactive | Isoprot counter inactive
O=C1CC(c2cccs2)c2cc3c(cc2N1)OCO3 (stereo unspecified)	none
N#CC(C#N)=c1ccc2c(c1)NC1(CCCCC1)N=2	none
CCCC(=O)Nc1cc(C)c2c(=O)oc3ccccc3c2n1	none (no result: EphB4 ephrin blk)
Cc1cc(C)c(S(C)(=O)=O)c(Oc2ccc(C(C)(C)C)cc2)n1	none (no result: DAT uptake mod, D1 mod)
CC1CN(Cc2ccccc2Cl)CC(C)O1 (stereo unspecified)	none (no result: D1 mod)
CC1=C(N2CCCCC2)CCC1=O	none (no result: D1 mod, EphB4 ephrin blk)
CCn1c2ccccc2c2cc(NS(=O)(=O)c3ccccc3C)ccc21	none (no result: D1 mod)
CC1(c2nnc(-c3cccc(Cl)c3)o2)CC(c2ccc(F)cc2)=NO1 (stereo unspecified)	none (no result: D1 mod, EphB4 ephrin blk)
N#Cc1c(N)nc(SCc2ccncc2)c(C#N)c1-c1cccs1	D1 mod 6.5 (no result: EphB4 ephrin blk) | D1 PAM confirm 8108 | D1 ag no DA inactive | Isoprot counter active
CCc1ccc(C(=O)N2CCCC2)s1	none
C/C=C/Cn1c(SCc2ccc(C)cc2)nc2c1c(=O)[nH]c(=O)n2C	D1 mod 12 | D1 PAM confirm 26548 | D1 ag no DA inactive | Isoprot counter active
Cc1ccc(-c2cc(NC(=O)CSc3n[nH]c(N)n3)n(-c3ccccc3)n2)cc1	none (no result: D1 mod)
Cc1ccc(C)c(NC(=S)c2ccccn2)c1	none (no result: D1 mod)
Cc1nn(CCC(=O)O)c2nc(-c3cccnc3)cc(C(F)(F)F)c12	D1 mod 5.38 | D1 PAM confirm 8896 | Isoprot counter inactive
Cc1ccccc1N1CCN(C(=O)CCN2C(=O)c3ccccc3C2=O)CC1	none (no result: D1 mod)
COc1nc(NCCC2=CCCCC2)nc(OC)n1	D1 mod 7.2 | D1 PAM confirm 8312 | D1 ag no DA inactive | Isoprot counter active
Cc1ccc(NC(=O)c2cccc(OCc3c(C)noc3C)c2)c(C)c1	D1 mod 4.6 | D1 PAM confirm inactive | D1 ag no DA inactive | Isoprot counter inactive
CC(=O)Nc1nc2n(n1)C(c1ccc(F)cc1)C=C(c1ccccc1)N2 (stereo unspecified)	none
CCc1cc(OCCCSc2nc(C)cc(=O)[nH]2)ccc1Cl	none (no result: D1 mod)
CC1Cc2ccccc2N1C(=O)c1ccc2snnc2c1 (stereo unspecified)	D1 mod 15 | D1 PAM confirm 13280 | D1 ag no DA inactive | Isoprot counter active
C1=C(CCNC2=NCCCCC2)CCCC1	none
C#CCOCCOCCOCCNc1nc(N2CCN(C(=O)[C@H](CCCCN)n3cc(C(N)CO)nn3)CC2)nc(N2CCN(C(=O)[C@H](CCCCN)n3cc(C(N)COC(=O)C(F)(F)F)nn3)CC2)n1 (stereo partly specified)	none (no result: D1 mod, EphB4 ephrin blk)
CCOC(=O)c1c(C)nc2c3ccccc3ccn12	D1 mod 5.3 | D1 PAM confirm 19468 | D1 ag no DA inactive | Isoprot counter active
O=C(Nc1ccc(Cl)cn1)c1ccc(-c2ccc(Cl)c(Cl)c2)o1	none (no result: D1 mod)
Cc1cc(C)c2nc(N3CCN(C)CC3)c(C#N)cc2c1	none
CN(C)c1nc(C(N)=O)nc(N2CCOCC2)n1	none (no result: D1 mod)
CCCc1cc2c(c(NC(C)=O)n1)c(=O)oc1ccccc12	D1 mod 7.9 | D1 PAM confirm 21272 | D1 ag no DA inactive | Isoprot counter active
Cc1nc(=O)c(-c2ccccc2)c(C)n1-c1ccc(O)cc1	none (no result: D1 mod)
CCN(CC)c1nc2ccccc2nc1-n1nc(C)cc1C	none (no result: D1 mod)
CCc1cccc(N(C)C(N)=Nc2cccc3ccccc23)c1	none (no result: D1 mod, EphB4 ephrin blk)
O=C(COC(=O)[C@H](Cc1ccccc1)NC(=O)c1ccco1)NCc1ccccc1	none (no result: D1 mod)
COc1ccc(Cl)cc1-c1nc(-c2ccc(NC(=O)c3ccncc3)cc2)no1	none
Cc1ccc(Cn2c(N3CCCCCC3)nc3c2c(=O)[nH]c(=O)n3C)cc1	D1 mod 3.1 | D1 PAM confirm 9560 | D1 ag no DA inactive | Isoprot counter active
C=C(C)C1(O)OC(=O)C=C1OC (stereo unspecified)	none (no result: D1 mod, EphB4 ephrin blk)
CCOC(=O)c1cc2c(C(F)(F)F)cc(-c3cccnc3)nc2o1	D1 mod 5.3 | D1 PAM confirm 6932 | D1 ag no DA inactive | Isoprot counter active
CN(CC(=O)N1CCN(c2ccccn2)CC1)S(=O)(=O)c1ccccc1	none (no result: D1 mod)
COc1cc(C[C@@H](CO)[C@H](CO)Cc2ccc(O)c(OC)c2)ccc1O	none (no result: D1 mod, EphB4 ephrin blk)
O=C1CSc2ccccc2N1Cc1ccccc1F	D1 mod 3.5 | D1 PAM confirm 6672 | D1 ag no DA inactive | Isoprot counter inactive
CC1C(C(=O)Nc2ccccc2)CCCC1(C)C(=O)O (stereo unspecified)	none (no result: D1 mod)
Cc1ccc2nc(NC(=O)COC(=O)c3ccc(Br)o3)sc2c1	none (no result: D1 mod)
CCOC(=O)CSc1nc2c(sc(=S)n2Cc2ccco2)c(=O)n1-c1ccccc1	D1 mod 4.5 | D1 PAM confirm 8252 | D1 ag no DA inactive | Isoprot counter inactive
Cc1ccc(N(Cc2ccco2)C(=O)c2cccc(S(=O)(=O)N(C)C)c2)cc1	D1 mod 3 | D1 PAM confirm 11896 | D1 ag no DA inactive | Isoprot counter active
O=C(Nc1ccccc1C(=O)NC(Cc1c[nH]c2ccccc12)C(=O)O)c1ccco1 (stereo unspecified)	none
COC(=O)CNC(=O)c1c(-c2ccccc2Cl)noc1C	none

Compound activity: PubChem, several laboratories
